Test results: PubChem BioAssay (EPA / NIEHS)
Records with an inconclusive call do not appear. Activity calls are given as the source filed them. The calls were made as follows, unless noted: active = hit-call score of the fitted dose curve at least 0.9, where 1 is the maximum; inactive = score below 0.9.

Legend:
[1] = ATG_SREBP_CIS: Attagene CIS-FACTORIAL HepG2 Assay for human Sterol Regulatory Element Binding (SREBP) (AID 2282962); settings: HepG2 Attagene cis-factorial SREBP reporter, mRNA; actives raise or lower the signal
Outline: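 HepG2 cells transiently transfected with multiplexed cis-element reporter units report endogenous transcription factor activity. After 24 h of chemical exposure, reporter mRNA was quantified by RT-PCR, 6-FAM labelling, HpaI digestion and capillary electrophoresis; bidirectional fits used DMSO as baseline.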

[2] = molecular target: Signal transducer and activator of transcription 3 (Homo sapiens) (UniProt P40763); test: ATG_STAT3_CIS: Attagene CIS-FACTORIAL HepG2 Assay for human Signal Transducer and Activator of Transcription 3 (STAT3) (AID 2282963); settings: HepG2, Attagene cis-factorial STAT3 reporter transcription; actives raise or lower the signal
Outline: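 HepG2 cells transiently transfected with cis-element-driven multiple reporter transcription units; after 24 h chemical exposure, reporter mRNA measured by RT-PCR, 6-FAM primer-extension labelling, HpaI digestion and capillary electrophoresis. Bidirectional fitting versus DMSO baseline.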

[3] = ATG_TA_CIS: Attagene CIS-FACTORIAL HepG2 Assay for human TA Basal Promoter (AID 2282964); settings: HepG2 Attagene CIS-factorial TA basal promoter reporter; actives raise or lower the signal
Outline: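 Multiplexed mRNA reporter assay, HepG2, 24 h. Reporter cDNA amplified, 6-FAM primer-extended, HpaI-cut, CE-sized; DMSO = negative control and baseline.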

[4] = ATG_TCF_b_cat_CIS: Attagene CIS-FACTORIAL HepG2 Assay for human T-Cell-Factor with beta-catenin (TCF/b-cat) (AID 2282965); settings: HepG2 TCF/beta-catenin cis-reporter transcription, actives raise or lower the signal
Outline: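 Using capillary electrophoresis as the read-out, labelled reporter cDNA fragments from transiently transfected HepG2 were sized and quantified. Exposure lasted 24 hours; activity in either direction was referenced to DMSO.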

[5] = ATG_TAL_CIS: Attagene CIS-FACTORIAL HepG2 Assay for human TAL Basal Promoter (AID 2282966); settings: HepG2 Attagene cis-factorial TAL promoter reporter; actives raise or lower the signal;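 also: background control endpoint measuring basal TAL promoter reporter mRNA not a specific factor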
Outline: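 HepG2 cells were transiently transfected with promoter-driven multiplexed reporter units and dosed for 24 h. Reporter mRNA was measured by RT-PCR with capillary electrophoresis fluorescence; bidirectional fits used DMSO as baseline, serving as a background control.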

[6] = ATG_TGFb_CIS: Attagene CIS-FACTORIAL HepG2 Assay for human Transforming Growth Factor (TGF) (AID 2282967); settings: HepG2 Attagene CIS TGFb reporter, mRNA transcription; actives raise or lower the signal
Outline: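 Transcript-level reporter readout: HepG2 transfectants, 24 h exposure, RNA to cDNA, reporter-specific PCR, fluorescent primer extension, capillary sizing against ROX standards. Gain- or loss-of-signal relative to DMSO.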

[7] = ATG_VDRE_CIS: Attagene CIS-FACTORIAL HepG2 Assay for human Vitamin D Receptor Element (VDRE) (AID 2282968); settings: HepG2 VDRE cis-reporter transcription, actives raise or lower the signal
Outline: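 HepG2 cells transiently transfected with cis-element reporter units, dosed 24 h; reporter mRNA measured by RT-PCR, 6-FAM labeling, HpaI digestion and capillary electrophoresis. Activity fitted bidirectionally against DMSO baseline.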

[8] = molecular target: X-box-binding protein 1 (Homo sapiens) (UniProt P17861); test: ATG_Xbp1_CIS: Attagene CIS-FACTORIAL HepG2 Assay for human X-box Binding Protein 1 (XBP1) (AID 2282972); settings: HepG2 XBP1 cis-element reporter, Attagene multiplex; actives raise or lower the signal
Outline: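 HepG2 cells transiently transfected with cis-regulated multiple reporter transcription units; endogenous transcription factor activity measured 24 hours after chemical dosing. Reporter mRNA quantified by RT-PCR, 6-FAM primer extension, HpaI digestion and capillary electrophoresis; bidirectional fitting versus DMSO.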

[9] = molecular target: Glucocorticoid receptor (Homo sapiens) (UniProt P04150); test: ATG_GR_TRANS: Attagene TRANS-FACTORIAL HepG2 Assay for human Glucocorticoid Receptor (GR) (AID 2282978; active = hit-call score of the fitted dose curve at least 0.9, where 1 is the maximum;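 also: activators score as hits since higher reporter transcript over DMSO is fitted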); settings: HepG2 Attagene TRANS GR reporter, mRNA transcription
Outline: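 HepG2 cells transiently transfected with GAL4-UAS reporter units and exogenous GR-Gal4 chimera, dosed 24 h. Reporter mRNA by RT-PCR, FAM labeling, HpaI digest and capillary electrophoresis; gain-of-signal fit versus DMSO.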

[10] = molecular target: Nuclear receptor subfamily 1 group I member 3 (Homo sapiens) (UniProt Q14994); test: ATG_CAR_TRANS: Attagene TRANS-FACTORIAL HepG2 Assay for human Constitutive Androstane Receptor (CAR) (AID 2282969; active = hit-call score of the fitted dose curve at least 0.9, where 1 is the maximum;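 also: activators raise reporter mRNA above DMSO so AC50 marks induction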); settings: HepG2 Attagene TRANS-FACTORIAL CAR reporter
Outline: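 HepG2 cells transiently transfected with multiplexed GAL4-UAS reporter units expressing chimeric NR-Gal4 proteins; compound exposure 24 h. Reporter mRNA measured by RT-PCR, 6-FAM labelling, HpaI digestion and capillary electrophoresis; gain-of-signal fitted against DMSO baseline.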

[11] = molecular target: Estrogen receptor (Homo sapiens) (UniProt P03372); test: ATG_ERa_TRANS: Attagene TRANS-FACTORIAL HepG2 Assay for human Estrogen Receptor alpha (ERa) (AID 2282970; active = hit-call score of the fitted dose curve at least 0.9, where 1 is the maximum); settings: HepG2 Attagene TRANS ERa GAL4 reporter, mRNA
Outline: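 HepG2 cells transiently transfected with multiplexed GAL4-UAS reporter units; ERa activity read via exogenous chimeric NR-Gal4 protein. After 24 hour compound exposure, reporter mRNA measured by RT-PCR with 6-FAM labelling and capillary electrophoresis; gain-of-signal fitted relative to DMSO.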

[12] = molecular target: Steroid hormone receptor ERR1 (Homo sapiens) (UniProt P11474); test: ATG_ERRa_TRANS: Attagene TRANS-FACTORIAL HepG2 Assay for human Estrogen-Related Receptor alpha (ERRa) (AID 2282971; active = hit-call score of the fitted dose curve at least 0.9, where 1 is the maximum); settings: HepG2 Attagene TRANS reporter, ERRa transactivation
Outline: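 HepG2 cells transiently transfected with multiplexed GAL4-UAS reporter units reading chimeric ERRa-Gal4 activity; 24 h compound exposure. Reporter mRNA measured by RT-PCR, 6-FAM labelling, HpaI digest and capillary electrophoresis; gain of signal fitted versus DMSO baseline.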

[13] = ATG_M_19_TRANS: Attagene TRANS-FACTORIAL HepG2 Assay for M19 Transcription Factor (Internal Marker) (AID 2282974; active = hit-call score of the fitted dose curve at least 0.9, where 1 is the maximum); settings: HepG2 Attagene TRANS-FACTORIAL M19 internal marker reporter
Outline: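 HepG2 transiently transfected with GAL4-UAS multiplex reporter constructs, exposed 24 h; reporter RNA quantified by RT-PCR, 6-FAM labeling, HpaI digestion and capillary electrophoresis; internal background marker fitted upward versus DMSO.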

[14] = molecular target: Oxysterols receptor LXR-alpha (Homo sapiens) (UniProt Q13133); test: ATG_LXRa_TRANS: Attagene TRANS-FACTORIAL HepG2 Assay for human Liver X Receptor alpha (LXRa) (AID 2282980; active = hit-call score of the fitted dose curve at least 0.9, where 1 is the maximum); settings: HepG2 Attagene TRANS reporter, LXRa transactivation
Outline: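 HepG2 cells were transiently transfected with multiplexed reporter units driven by chimeric LXRa–GAL4 fusion proteins, then dosed for 24 h. Reporter mRNA was quantified by RT-PCR, fluorescent labelling and capillary electrophoresis; gain of signal fitted against DMSO baseline.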

[15] = molecular target: Transcription factor Sp1 (Homo sapiens) (UniProt P08047); test: ATG_Sp1_CIS: Attagene CIS-FACTORIAL HepG2 Assay for human Specificity Protein 1 (Sp1) (AID 2282961); settings: HepG2 Sp1 cis-reporter transcription, actives raise or lower the signal
Outline: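 HepG2 cells transiently transfected with multiplexed cis-regulated reporter constructs, chemical exposure 24 h. Reporter mRNA quantified by RT-PCR with capillary electrophoresis; bidirectional fit relative to DMSO.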

[16] = ATG_GAL4_TRANS: Attagene TRANS-FACTORIAL HepG2 Assay for GAL4 (Internal Marker) (AID 2282976; active = hit-call score of the fitted dose curve at least 0.9, where 1 is the maximum); settings: HepG2 Attagene TRANS GAL4 internal marker reporter
Outline: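 HepG2 cells transiently transfected with multiplexed GAL4-UAS reporter constructs were dosed for 24 h. Reporter mRNA was measured by RT-PCR, 6-FAM primer extension, HpaI digestion and capillary electrophoresis, and gain of signal was fitted relative to DMSO.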

[17] = molecular target: Bile acid receptor (Homo sapiens) (UniProt Q96RI1); test: ATG_FXR_TRANS: Attagene TRANS-FACTORIAL HepG2 Assay for Farnesoid X Receptor (FXR) (AID 2282979; active = hit-call score of the fitted dose curve at least 0.9, where 1 is the maximum;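 also: hits raise reporter mRNA above DMSO so AC50 marks FXR activation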); settings: HepG2 Attagene TRANS FXR-GAL4 reporter transcription
Outline: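 HepG2 cells transiently transfected with reporter constructs in which a chimeric FXR-GAL4 protein drives a GAL4-UAS reporter; 24 h compound exposure. Reporter mRNA measured by RT-PCR, FAM labelling, HpaI digestion and capillary electrophoresis; gain-of-signal versus DMSO.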

Measured: AC50

Chain of Oxysterols receptor LXR-alpha (Homo sapiens) (Q13133 whole entry, looked up, the tested form may be a part): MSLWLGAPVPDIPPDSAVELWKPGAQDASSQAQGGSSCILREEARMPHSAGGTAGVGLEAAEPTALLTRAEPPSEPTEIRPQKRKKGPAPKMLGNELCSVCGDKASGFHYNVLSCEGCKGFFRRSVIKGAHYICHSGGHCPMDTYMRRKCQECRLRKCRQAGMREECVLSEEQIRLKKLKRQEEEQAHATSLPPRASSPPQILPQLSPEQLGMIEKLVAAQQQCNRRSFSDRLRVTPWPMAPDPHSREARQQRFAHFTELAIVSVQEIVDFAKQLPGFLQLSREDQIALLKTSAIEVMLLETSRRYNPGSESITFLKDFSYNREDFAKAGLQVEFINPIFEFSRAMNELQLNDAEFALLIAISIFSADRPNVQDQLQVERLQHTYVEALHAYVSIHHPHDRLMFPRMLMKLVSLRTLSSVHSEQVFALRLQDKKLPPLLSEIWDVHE
Chain of Signal transducer and activator of transcription 3 (Homo sapiens) (P40763 whole entry, looked up): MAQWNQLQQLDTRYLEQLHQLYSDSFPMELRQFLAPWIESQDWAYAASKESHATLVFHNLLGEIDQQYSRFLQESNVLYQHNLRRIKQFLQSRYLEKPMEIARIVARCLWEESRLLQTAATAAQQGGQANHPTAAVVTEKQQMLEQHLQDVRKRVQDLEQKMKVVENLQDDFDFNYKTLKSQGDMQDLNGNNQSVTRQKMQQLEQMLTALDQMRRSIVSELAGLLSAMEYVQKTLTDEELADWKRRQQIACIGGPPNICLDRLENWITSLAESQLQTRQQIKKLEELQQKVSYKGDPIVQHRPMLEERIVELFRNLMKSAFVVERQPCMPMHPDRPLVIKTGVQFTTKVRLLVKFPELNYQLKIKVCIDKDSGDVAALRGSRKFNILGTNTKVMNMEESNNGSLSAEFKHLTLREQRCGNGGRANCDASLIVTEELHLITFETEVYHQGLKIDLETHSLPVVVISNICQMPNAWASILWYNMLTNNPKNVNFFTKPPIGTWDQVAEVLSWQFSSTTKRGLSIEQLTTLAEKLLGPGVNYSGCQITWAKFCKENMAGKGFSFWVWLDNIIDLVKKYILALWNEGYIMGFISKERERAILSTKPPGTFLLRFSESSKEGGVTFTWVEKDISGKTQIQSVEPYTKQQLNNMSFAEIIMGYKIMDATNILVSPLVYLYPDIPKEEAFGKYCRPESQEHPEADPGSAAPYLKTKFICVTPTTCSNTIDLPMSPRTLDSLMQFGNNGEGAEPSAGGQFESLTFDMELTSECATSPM
Chain of X-box-binding protein 1 (Homo sapiens) (P17861 whole entry, looked up): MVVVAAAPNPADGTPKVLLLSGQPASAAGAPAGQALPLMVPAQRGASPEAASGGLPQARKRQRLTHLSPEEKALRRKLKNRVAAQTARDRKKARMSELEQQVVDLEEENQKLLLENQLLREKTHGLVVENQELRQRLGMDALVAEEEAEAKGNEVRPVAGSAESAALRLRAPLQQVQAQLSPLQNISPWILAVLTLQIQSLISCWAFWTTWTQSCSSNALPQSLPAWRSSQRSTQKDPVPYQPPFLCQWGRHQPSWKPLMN
Chain of Glucocorticoid receptor (Homo sapiens) (P04150 whole entry, looked up, the tested form may be a part): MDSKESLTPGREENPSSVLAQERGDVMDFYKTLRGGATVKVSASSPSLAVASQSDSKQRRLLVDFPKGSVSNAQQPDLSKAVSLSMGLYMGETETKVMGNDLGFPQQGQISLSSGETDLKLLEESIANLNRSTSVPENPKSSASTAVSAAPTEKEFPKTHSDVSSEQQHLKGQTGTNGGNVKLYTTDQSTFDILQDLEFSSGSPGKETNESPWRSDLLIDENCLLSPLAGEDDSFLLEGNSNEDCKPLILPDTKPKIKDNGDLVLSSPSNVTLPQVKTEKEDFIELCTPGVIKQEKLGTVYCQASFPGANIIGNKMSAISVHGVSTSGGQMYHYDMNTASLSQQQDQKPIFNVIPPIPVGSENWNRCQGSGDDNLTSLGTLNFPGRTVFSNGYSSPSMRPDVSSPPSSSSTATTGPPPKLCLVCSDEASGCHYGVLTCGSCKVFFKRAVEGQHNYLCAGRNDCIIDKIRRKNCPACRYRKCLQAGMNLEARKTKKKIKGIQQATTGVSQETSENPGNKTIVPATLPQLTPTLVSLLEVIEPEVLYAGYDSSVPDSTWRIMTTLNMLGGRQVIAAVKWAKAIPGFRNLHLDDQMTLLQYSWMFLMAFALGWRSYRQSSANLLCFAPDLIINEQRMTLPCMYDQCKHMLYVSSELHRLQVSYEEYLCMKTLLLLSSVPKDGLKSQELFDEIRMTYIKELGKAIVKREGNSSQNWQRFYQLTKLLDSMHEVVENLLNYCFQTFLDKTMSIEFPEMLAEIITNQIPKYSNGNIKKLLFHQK
Chain of Estrogen receptor (Homo sapiens) (P03372 whole entry, looked up, the tested form may be a part): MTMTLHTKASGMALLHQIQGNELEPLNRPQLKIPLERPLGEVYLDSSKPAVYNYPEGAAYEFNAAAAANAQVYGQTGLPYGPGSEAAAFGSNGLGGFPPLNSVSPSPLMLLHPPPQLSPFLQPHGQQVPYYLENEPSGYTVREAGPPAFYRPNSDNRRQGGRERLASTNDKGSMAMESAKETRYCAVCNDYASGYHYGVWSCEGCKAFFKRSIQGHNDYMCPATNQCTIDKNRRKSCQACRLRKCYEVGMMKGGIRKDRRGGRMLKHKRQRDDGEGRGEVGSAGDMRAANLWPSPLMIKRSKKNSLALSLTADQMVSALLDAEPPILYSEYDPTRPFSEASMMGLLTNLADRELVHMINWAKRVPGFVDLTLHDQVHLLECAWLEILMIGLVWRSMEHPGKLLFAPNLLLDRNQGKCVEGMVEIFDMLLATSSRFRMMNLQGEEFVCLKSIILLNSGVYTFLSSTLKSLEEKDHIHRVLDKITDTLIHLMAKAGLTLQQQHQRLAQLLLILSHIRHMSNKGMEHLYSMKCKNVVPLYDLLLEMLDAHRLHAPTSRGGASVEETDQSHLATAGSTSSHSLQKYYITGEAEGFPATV
Chain of Nuclear receptor subfamily 1 group I member 3 (Homo sapiens) (Q14994 whole entry, looked up, the tested form may be a part): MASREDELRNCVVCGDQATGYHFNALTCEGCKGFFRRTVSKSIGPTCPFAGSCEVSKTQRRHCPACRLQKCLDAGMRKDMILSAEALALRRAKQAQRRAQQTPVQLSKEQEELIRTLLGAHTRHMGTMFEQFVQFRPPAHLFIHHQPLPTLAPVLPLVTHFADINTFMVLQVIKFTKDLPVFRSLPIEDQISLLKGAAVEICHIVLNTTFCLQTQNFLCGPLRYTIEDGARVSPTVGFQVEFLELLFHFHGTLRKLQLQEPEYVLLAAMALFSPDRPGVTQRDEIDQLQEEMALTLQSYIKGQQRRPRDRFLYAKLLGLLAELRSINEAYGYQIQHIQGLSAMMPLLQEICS
Chain of Steroid hormone receptor ERR1 (Homo sapiens) (P11474 whole entry, looked up, the tested form may be a part): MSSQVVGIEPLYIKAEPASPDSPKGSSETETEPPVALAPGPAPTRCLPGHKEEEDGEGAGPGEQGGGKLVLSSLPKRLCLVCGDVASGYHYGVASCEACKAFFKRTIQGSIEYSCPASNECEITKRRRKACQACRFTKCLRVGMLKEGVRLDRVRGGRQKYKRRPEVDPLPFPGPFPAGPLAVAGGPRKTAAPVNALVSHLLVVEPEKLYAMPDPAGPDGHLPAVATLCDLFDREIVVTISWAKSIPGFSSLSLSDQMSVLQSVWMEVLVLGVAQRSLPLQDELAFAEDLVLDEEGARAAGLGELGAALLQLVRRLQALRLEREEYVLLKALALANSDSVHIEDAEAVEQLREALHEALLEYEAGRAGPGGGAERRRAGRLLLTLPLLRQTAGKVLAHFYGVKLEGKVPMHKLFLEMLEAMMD
Chain of Transcription factor Sp1 (Homo sapiens) (P08047 whole entry, looked up): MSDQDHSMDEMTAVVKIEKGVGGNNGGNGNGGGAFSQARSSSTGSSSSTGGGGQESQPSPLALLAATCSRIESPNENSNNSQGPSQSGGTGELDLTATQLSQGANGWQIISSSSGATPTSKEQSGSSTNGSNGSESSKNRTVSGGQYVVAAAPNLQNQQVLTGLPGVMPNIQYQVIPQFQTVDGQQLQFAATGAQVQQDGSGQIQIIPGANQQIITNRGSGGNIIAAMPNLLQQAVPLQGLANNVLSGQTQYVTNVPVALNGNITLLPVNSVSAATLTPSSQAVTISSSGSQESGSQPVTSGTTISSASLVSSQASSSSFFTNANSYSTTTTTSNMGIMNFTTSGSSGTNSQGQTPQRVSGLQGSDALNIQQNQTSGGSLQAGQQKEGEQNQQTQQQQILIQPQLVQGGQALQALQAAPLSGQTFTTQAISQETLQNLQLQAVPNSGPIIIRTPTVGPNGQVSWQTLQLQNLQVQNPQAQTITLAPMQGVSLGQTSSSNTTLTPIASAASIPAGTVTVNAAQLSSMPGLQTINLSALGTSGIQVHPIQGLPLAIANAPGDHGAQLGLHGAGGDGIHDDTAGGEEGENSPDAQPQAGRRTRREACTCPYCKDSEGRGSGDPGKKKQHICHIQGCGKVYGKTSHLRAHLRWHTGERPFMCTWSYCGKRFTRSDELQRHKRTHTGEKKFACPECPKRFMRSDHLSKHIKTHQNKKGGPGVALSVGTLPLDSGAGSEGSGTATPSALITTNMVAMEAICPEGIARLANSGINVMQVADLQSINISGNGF
Chain of Bile acid receptor (Homo sapiens) (Q96RI1 whole entry, looked up, the tested form may be a part): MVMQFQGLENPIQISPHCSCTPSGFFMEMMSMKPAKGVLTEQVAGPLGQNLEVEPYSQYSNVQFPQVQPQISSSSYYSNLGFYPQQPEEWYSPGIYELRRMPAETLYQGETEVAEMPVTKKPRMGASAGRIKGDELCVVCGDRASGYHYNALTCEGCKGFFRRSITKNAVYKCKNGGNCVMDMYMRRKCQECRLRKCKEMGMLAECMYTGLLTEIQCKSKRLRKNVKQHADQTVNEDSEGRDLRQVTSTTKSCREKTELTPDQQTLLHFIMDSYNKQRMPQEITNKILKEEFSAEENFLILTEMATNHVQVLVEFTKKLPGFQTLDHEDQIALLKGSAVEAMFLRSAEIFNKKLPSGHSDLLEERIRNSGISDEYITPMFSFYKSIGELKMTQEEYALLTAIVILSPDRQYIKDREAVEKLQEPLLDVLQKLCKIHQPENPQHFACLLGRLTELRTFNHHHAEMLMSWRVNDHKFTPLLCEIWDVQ

CC(C)N(C(=O)CCl)c1ccccc1
active: [1] 33.4 µM | [6] 8.03 µM | [7] 51.7 µM | [8] 47.9 µM
inactive: [2] | [3] | [4] | [5] | [9]

O=C(Cl)OCCOCCOC(=O)Cl
not listed: [1] | [4] | [9] | [15] | [16] | [17]
inactive: all other assays above

CCCCCCCCCCCCCl
not listed: [7] | [10] | [12] | [16] | [17]
inactive: all other assays above

OC[C@@H](O)[C@H]1O[C@@H]2O[C@H](C(Cl)(Cl)Cl)O[C@@H]2[C@H]1O
not listed: [7] | [9] | [13] | [15] | [17]
inactive: all other assays above

CNC(=O)CSP(=O)(OC)OC
inactive: [1] | [2] | [4] | [5] | [6] | [13] | [9] | [17]
